Screening results as filed in PubChem.
FadD28 binding: blocks FadD28 binding to the bisubstrate probe. fluorescence polarization. inhibition, % at 12.5 µM. 360,000 tested, 0.22% active. AID 588549; in the data active = inhibition above about 8.5%, passing the limit was not always enough; inconclusive = no clear call, values can overlap the other calls
UGM FP inh: Mtb UDP-galactopyranose mutase inhibition. inhibition, % at 10 µM. purified UGM, fluorescence polarization probe displacement. AID 504406. 320,000 tested, 0.06% active. P9WIQ1; in the data active = inhibition above about 10%, passing the limit was not always enough; inconclusive = no clear call, values can overlap the other calls
RecA intein inh: inhibitors of M. tuberculosis RecA intein splicing; 290,000 tested, 0.75% active; P9WHJ3; cell-free RecA intein splicing, fluorescence; AID 2221; inhibition, % (test concentration not listed); in the data active = inhibition above about 30%; inconclusive = no clear call, values can overlap the other calls
Mtb BioA inh: BioA (M. tuberculosis) enzyme inhibition. purified M. tuberculosis BioA enzyme, plate reader. inhibition, % at 9.99 µM. 360,000 tested, 0.096% active. AID 602481; in the data active = inhibition above about 40%; inconclusive = no clear call, values can overlap the other calls
TcdB inh: TcdB glycohydrolase inhibition | P18177 | TcdB glycohydrolase enzymatic assay, plate reader | inhibition, % at 9.99 µM | 350,000 tested, 0.24% active; in the data active = inhibition above about 10%
Target sequence (P18177 whole entry, looked up): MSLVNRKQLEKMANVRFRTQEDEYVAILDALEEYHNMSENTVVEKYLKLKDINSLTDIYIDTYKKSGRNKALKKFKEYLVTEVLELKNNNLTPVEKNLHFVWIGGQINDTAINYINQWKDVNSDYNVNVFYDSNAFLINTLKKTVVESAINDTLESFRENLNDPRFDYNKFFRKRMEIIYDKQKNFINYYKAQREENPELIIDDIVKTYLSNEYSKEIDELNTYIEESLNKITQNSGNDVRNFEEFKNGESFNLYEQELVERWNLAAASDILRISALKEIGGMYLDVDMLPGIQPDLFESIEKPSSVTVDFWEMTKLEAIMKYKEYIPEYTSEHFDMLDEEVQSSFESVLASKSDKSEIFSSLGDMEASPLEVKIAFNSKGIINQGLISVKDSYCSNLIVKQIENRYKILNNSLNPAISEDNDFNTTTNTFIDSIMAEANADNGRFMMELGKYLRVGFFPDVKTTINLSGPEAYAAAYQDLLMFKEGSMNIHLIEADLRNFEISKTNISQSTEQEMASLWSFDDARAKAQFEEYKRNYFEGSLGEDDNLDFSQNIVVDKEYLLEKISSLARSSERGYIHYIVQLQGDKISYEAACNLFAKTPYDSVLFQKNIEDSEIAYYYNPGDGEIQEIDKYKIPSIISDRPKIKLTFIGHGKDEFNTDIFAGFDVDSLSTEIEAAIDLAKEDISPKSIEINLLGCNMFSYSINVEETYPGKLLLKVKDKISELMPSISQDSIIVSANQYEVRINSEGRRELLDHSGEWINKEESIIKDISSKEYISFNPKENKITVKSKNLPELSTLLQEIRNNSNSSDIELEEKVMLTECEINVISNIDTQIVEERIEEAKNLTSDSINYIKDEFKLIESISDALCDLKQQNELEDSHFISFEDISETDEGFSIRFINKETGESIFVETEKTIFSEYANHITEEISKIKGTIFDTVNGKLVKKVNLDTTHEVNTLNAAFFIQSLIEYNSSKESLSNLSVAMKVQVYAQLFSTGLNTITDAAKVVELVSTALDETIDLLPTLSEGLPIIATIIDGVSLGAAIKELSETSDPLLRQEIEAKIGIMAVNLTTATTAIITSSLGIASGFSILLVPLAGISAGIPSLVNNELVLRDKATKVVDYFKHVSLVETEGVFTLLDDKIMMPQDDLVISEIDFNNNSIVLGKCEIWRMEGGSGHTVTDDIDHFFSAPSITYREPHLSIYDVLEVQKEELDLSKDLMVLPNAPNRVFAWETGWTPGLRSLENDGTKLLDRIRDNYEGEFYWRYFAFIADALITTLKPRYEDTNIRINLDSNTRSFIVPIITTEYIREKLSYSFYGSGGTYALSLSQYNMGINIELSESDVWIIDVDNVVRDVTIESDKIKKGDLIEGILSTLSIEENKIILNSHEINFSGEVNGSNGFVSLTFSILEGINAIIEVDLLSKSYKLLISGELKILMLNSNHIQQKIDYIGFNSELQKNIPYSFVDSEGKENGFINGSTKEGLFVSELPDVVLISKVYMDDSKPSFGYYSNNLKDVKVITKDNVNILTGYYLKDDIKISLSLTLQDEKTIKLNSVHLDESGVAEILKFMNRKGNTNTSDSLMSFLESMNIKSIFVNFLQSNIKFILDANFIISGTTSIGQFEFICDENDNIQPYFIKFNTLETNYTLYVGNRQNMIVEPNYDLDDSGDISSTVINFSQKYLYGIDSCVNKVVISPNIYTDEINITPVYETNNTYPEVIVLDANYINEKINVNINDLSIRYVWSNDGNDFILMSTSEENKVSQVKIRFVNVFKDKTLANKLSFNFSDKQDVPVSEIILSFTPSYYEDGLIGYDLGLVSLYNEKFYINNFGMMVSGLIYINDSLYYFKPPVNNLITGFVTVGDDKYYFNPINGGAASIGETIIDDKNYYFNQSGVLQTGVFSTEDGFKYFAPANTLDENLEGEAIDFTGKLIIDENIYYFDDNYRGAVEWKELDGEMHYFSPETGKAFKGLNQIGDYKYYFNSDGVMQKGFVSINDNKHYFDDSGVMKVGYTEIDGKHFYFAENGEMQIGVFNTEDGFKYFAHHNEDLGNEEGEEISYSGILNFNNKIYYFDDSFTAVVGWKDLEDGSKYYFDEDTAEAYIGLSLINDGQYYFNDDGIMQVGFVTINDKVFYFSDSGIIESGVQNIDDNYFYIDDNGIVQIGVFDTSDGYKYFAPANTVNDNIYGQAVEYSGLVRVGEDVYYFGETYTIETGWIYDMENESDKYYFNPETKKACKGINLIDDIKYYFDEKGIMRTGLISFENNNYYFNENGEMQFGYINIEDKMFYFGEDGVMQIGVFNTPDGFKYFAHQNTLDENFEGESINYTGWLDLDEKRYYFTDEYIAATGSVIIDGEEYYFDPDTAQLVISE
Rv3671c protease: Rv3671c (M. tuberculosis) protease inhibition; 320,000 tested, 0.048% active; P9WHR9; inhibition, % at 5.96 µM; in the data active = inhibition above about 38%;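 note: extracellular domain of Rv3671c used as enzyme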
GFP chromophore: counter-screen: blocks GFP chromophore formation; 2,100 tested, 83% active; cell-free GFP chromophore formation, fluorescence; shares compounds with RecA intein inh; EC50, µM; call rule not given here
Large screens that a line does not name were inactive (follow-up assays come after a bar, where shown). This is a sample that favours compounds with a hit; in the whole collection about 0.97% have one here.

C[C@@H]1CN([C@@H](C)CO)C(=O)c2cc(C#Cc3ccccc3F)cnc2O[C@@H]1CN(C)C(=O)C1CCC1	none (no result: FadD28 binding, UGM FP inh, RecA intein inh, Rv3671c protease)
Cn1nnnc1Sc1ncnc2scc(-c3ccc(Br)cc3)c12	none (no result: RecA intein inh)
O=C(Nc1ccc2nc(-c3ccccc3)[nH]c2c1)c1ccco1	none (no result: TcdB inh)
O=C(CCl)N1c2ccccc2CCc2ccccc21	RecA intein inh 80 | GFP chromophore 22
C[C@H]1CN([C@@H](C)CO)S(=O)(=O)c2ccc(-c3cccc(C#N)c3)cc2O[C@H]1CN(C)C(=O)c1ccc(F)cc1	none (no result: FadD28 binding, UGM FP inh, RecA intein inh, Rv3671c protease)
CCc1ccc(C2C(C#N)=C(N)C(C#N)(C#N)C3=CCC(C(C)(C)C)CC32)cc1 (stereo unspecified)	RecA intein inh 30 (no result: TcdB inh) | GFP chromophore 15
CCOC(=O)CC1=NN(c2ccccc2)C(=O)/C1=C\c1ccc(OC)cc1OC	RecA intein inh 47 (no result: Mtb BioA inh) | GFP chromophore 0.41
CCCCn1c(SCC(=O)NCc2ccco2)nc2ccccc2c1=O	none (no result: TcdB inh)
COc1cccc(CNC(=O)C[C@H]2CC[C@@H](NS(=O)(=O)c3ccccc3OC)[C@@H](CO)O2)c1	none (no result: FadD28 binding, UGM FP inh, RecA intein inh, Rv3671c protease)
O=C(Nc1ccc2c(c1)OCO2)N[C@@H]1CC[C@@H](CCNC(=O)C2CCOCC2)O[C@H]1CO	none (no result: FadD28 binding, UGM FP inh, RecA intein inh, Rv3671c protease)
O=C(O)CN1C(=O)/C(=C\c2cc(Br)ccc2OCc2ccccc2Cl)SC1=S	none
COC(=O)c1cccc(N2C(=O)C(Cl)=C(N3CCOCC3)C2=O)c1	RecA intein inh 68.3 (no result: TcdB inh) | GFP chromophore 5.16
N#C/C(=C\c1c(F)cccc1Cl)c1nn(-c2ccccc2)c(-n2cccc2)c1C#N	RecA intein inh 46 | GFP chromophore inactive
CC(=O)Oc1ccc2ccccc2c1C(NC(=O)Cc1ccccc1)c1ccc(Cl)cc1 (stereo unspecified)	RecA intein inh 43 (no result: TcdB inh) | GFP chromophore inactive
O=C(CCl)Nc1ccccc1Sc1ccccc1	none (no result: RecA intein inh, TcdB inh)
COc1ccc(CN=Cc2c(O)[nH]c3ccccc23)cc1	none (no result: Mtb BioA inh)
CCOc1ccc(S(=O)(=O)NCc2cccnc2)cc1C	RecA intein inh 40 | GFP chromophore inactive
O=C(NCc1ccccc1Cl)[C@H]1CCCN1C(=O)[C@H]1CCCN1	none (no result: FadD28 binding, UGM FP inh, RecA intein inh, Mtb BioA inh, Rv3671c protease)
N#CC1=C(N)Oc2n[nH]c(-c3cccs3)c2C1c1cccs1 (stereo unspecified)	RecA intein inh 79.3 (no result: TcdB inh) | GFP chromophore 10.7
Cc1ccc2c(c1)/C(=C/c1ccc(F)cc1)C(=O)N2	none
CCC1C(=O)N(c2nc(C)cc(C)n2)N=C1C (stereo unspecified)	RecA intein inh 67.4 (no result: TcdB inh) | GFP chromophore 19.5
N#CC1=C(N)Oc2n[nH]c(-c3cccs3)c2C1c1ccccc1C(=O)O (stereo unspecified)	RecA intein inh 76.1 (no result: Mtb BioA inh) | GFP chromophore 12.2
COc1ccc(NC2=C(NCCO)C(=O)c3ccccc3C2=O)cc1	RecA intein inh 56 (no result: Mtb BioA inh) | GFP chromophore 31
CC(CCc1ccccc1)NC(=O)COC(=O)c1cc(NS(=O)(=O)c2ccc(Cl)c([N+](=O)[O-])c2)ccc1O (stereo unspecified)	RecA intein inh 37.5 (no result: Mtb BioA inh, TcdB inh) | GFP chromophore inactive
C[C@H](CO)N1C[C@H](C)[C@@H](CN(C)CC2CCCCC2)Oc2c(NC(=O)CCCCCC(=O)Nc3ccccc3N)cccc2C1=O	none (no result: FadD28 binding, UGM FP inh, RecA intein inh, Mtb BioA inh, Rv3671c protease)
CC(C)(c1ccccc1)c1ccc(OCC2CO2)cc1 (stereo unspecified)	RecA intein inh 40.6 | GFP chromophore inactive
CCCCCCCN(C(=O)CCl)c1ccccc1C	RecA intein inh 56.1 (no result: TcdB inh) | GFP chromophore 17.6
C[C@@H]1CN([C@@H](C)CO)C(=O)c2cc(/C=C/c3ccccc3)cnc2O[C@H]1CN(C)C(=O)C1CCCCC1	none (no result: FadD28 binding, UGM FP inh, RecA intein inh, Rv3671c protease)
C#CCOc1ccc(/C=C2/C(=O)N(c3cccc(C(=O)O)c3)N=C2C)cc1OC	RecA intein inh 71 | GFP chromophore 3.4
CC(C)Cc1ccc(-c2cc(=O)[nH][nH]2)cc1	RecA intein inh 92.1 (no result: Mtb BioA inh) | GFP chromophore 2.6
CCN(CC)CCNC(=O)c1ccc2c(c1NCCO)C(=O)c1ccccc1C2=O	RecA intein inh 78 | GFP chromophore 6.9
C[C@@H]1CN([C@H](C)CO)C(=O)c2cc(NC(=O)NC3CCCCC3)ccc2O[C@@H](C)CCCCO[C@H]1CN(C)C(=O)NC1CCCCC1	none (no result: FadD28 binding, UGM FP inh, RecA intein inh, Rv3671c protease)
C[C@@H]1CCCCO[C@@H](CN(C)C(=O)CCC(F)(F)F)[C@H](C)CN([C@@H](C)CO)C(=O)c2cc(NS(=O)(=O)c3ccccc3)ccc2O1	none (no result: FadD28 binding, UGM FP inh, RecA intein inh, Rv3671c protease)
CC(C)(C)C1CC=C2C(C#N)=C(N)C(C#N)(C#N)C(c3cccs3)C2C1 (stereo unspecified)	none (no result: FadD28 binding, Mtb BioA inh, TcdB inh)
Cc1ccc(SCc2cc(=O)n(C)[nH]2)cc1	RecA intein inh 95.3 (no result: Mtb BioA inh) | GFP chromophore 19.2
COC(=O)c1cccc(S(=O)(=O)N2CCOCC2)c1	none (no result: TcdB inh)
CN(C(=O)C(Cl)Cl)c1ccc(OC(=O)c2ccco2)cc1	RecA intein inh 36 | GFP chromophore inactive
COc1ccccc1NC(=O)Nc1ccc2c(c1)C(=O)N(C)C[C@H](OC)[C@H](C)CN[C@H](C)CO2	none (no result: FadD28 binding, UGM FP inh, RecA intein inh, Rv3671c protease)
Cc1ccc(Nc2cc(C)nn2-c2nc(C)cc(=O)[nH]2)cc1	RecA intein inh 39 (no result: TcdB inh) | GFP chromophore inactive
Cc1ccc(Sc2ccc(NC(=O)CCl)cc2)cc1C	RecA intein inh 66 (no result: Mtb BioA inh, TcdB inh) | GFP chromophore 7.3
Cc1cnc(C(=O)Nc2ccc(-n3cnnn3)cc2)cn1	none (no result: TcdB inh)
O=C(NC1(O)C(=O)c2ccccc2C1=O)c1c(Cl)cccc1Cl	RecA intein inh 33.6 | GFP chromophore 35.6
COc1ccc(CNC(=O)C(c2ccc(C)o2)N(C(=O)c2snc(C(N)=O)c2N)c2ccccc2OC)cc1 (stereo unspecified)	RecA intein inh 36 (no result: FadD28 binding, Mtb BioA inh) | GFP chromophore inactive
COc1ccc(-c2cc(=O)n(-c3ccc([N+](=O)[O-])cc3)[nH]2)cc1	RecA intein inh 90 (no result: Mtb BioA inh, TcdB inh) | GFP chromophore 5.4
COc1ccccc1S(=O)(=O)Nc1ccc2c(c1)OC[C@H](C)NC[C@H](C)[C@@H](OC)CN(C)C2=O	none (no result: FadD28 binding, UGM FP inh, RecA intein inh, Mtb BioA inh, Rv3671c protease)
CC(C)C#Cc1ccc([C@H]2[C@H]3CN(C(=O)NC4CCCCC4)CC(=O)N3[C@H]2CO)cc1	none (no result: FadD28 binding, UGM FP inh, RecA intein inh, Mtb BioA inh, Rv3671c protease)
Cc1cc(=O)n(-c2ccc(C(=O)O)cc2)[nH]1	RecA intein inh 94 | GFP chromophore 2.8
COC1=C(Nc2ccc(OC)cc2)C(=O)c2ccccc2C1=O	none (no result: Mtb BioA inh, TcdB inh)
N#CC1=C(N)Oc2n[nH]c(-c3ccccc3)c2C12C(=O)Nc1ccccc12 (stereo unspecified)	none (no result: TcdB inh)
CC1=NN(c2ccccc2)C(=O)C1=C(C)C	RecA intein inh 55.4 | GFP chromophore 8.45
O=[N+]([O-])c1cc(C=Nc2cccc3c(O)cccc23)ccc1Cl	RecA intein inh 64.4 (no result: FadD28 binding, Mtb BioA inh, TcdB inh) | GFP chromophore 32.5
COc1ccc2c3c(n(C)c2c1)[C@H](CO)N(S(C)(=O)=O)CC31CN(C(=O)Nc2cccc(F)c2)C1	none (no result: FadD28 binding, UGM FP inh, RecA intein inh, Mtb BioA inh, Rv3671c protease)
C/C=C/c1ccc([C@H]2[C@H](CO)N(C(=O)c3cnccn3)C23CN(C(=O)C2CC2)C3)cc1	none (no result: FadD28 binding, UGM FP inh, RecA intein inh, Mtb BioA inh, Rv3671c protease)
